# Assay results as given in PubChem BioAssay AID1259374 (The Scripps Research Institute Molecular Screening Center, 2018).
# About 5,900 (0.91%) of roughly 650,000 compounds were called active. Cut-off read from the data, not from the text of the source: active = inhibition above about 50%; inactive = the rest. What follows is part of a selection rich in actives, with near analogues and random picks from the rest.
# Target: Microphthalmia-associated transcription factor (Homo sapiens) (UniProt O75030)
# Experiment: MITF inhibitors, primary screen, biochemical, AlphaScreen, human (AID 1259374);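 note: 0% = vehicle wells with protein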
# Conditions: AlphaScreen MITF homodimerization, bead proximity signal; at 2.6 µM; active compounds read high
# Sequence of Microphthalmia-associated transcription factor (Homo sapiens) (O75030 whole entry, looked up): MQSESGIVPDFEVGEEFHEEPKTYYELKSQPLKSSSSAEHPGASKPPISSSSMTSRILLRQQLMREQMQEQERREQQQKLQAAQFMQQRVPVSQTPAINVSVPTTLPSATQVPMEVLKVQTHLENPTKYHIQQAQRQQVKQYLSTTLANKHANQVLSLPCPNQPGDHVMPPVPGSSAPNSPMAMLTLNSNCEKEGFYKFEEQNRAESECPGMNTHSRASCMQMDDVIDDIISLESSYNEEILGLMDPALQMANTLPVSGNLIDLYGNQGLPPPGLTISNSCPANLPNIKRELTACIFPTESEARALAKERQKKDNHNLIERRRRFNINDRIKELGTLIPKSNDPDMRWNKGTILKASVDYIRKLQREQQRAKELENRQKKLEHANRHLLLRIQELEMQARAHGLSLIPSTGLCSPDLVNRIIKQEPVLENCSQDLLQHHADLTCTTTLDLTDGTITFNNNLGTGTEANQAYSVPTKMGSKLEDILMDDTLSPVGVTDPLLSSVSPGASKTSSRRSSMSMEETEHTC
row,SMILES,inhibition
1,O=c1c2ccccc2ncn1CCCCOc1ccccc1F,52.4% (active)
2,Cc1cc(OCC(O)CN2CCCC2)ccc1Cl (stereo unspecified),8.73% (inactive)
3,COc1ccc(CN2CCC3(CC2)CC3C(=O)NCc2ccccc2C(F)(F)F)cc1O (stereo unspecified),0.47% (inactive)
4,Cc1nnc(NC(=O)CSc2nc(C3CCCCC3)nc3ccccc23)s1,-12.8% (inactive)
5,CCOC(=O)c1c(NC(=O)c2ccc(OC)cc2OC)sc(C(C)=O)c1C,7.53% (inactive)
6,COc1ccc(-c2nc3n(c2NC(C)(C)C)CCNC3)cc1,0.05% (inactive)
7,CC(C)(CO)NC(=O)CCC1(Cc2ccc3ccccc3c2)CCC(=O)N1 (stereo unspecified),5.16% (inactive)
8,Cc1sc(NC(=O)c2ccco2)c(C(c2ccccn2)N2CCN(C)CC2)c1C (stereo unspecified),12.4% (inactive)
9,Cc1ccc(N2CCN(Cc3cccnc3)CC2)cc1,9.13% (inactive)
10,CCc1ccccc1NC(=O)c1ccc(F)c(S(=O)(=O)NCc2ccc3c(c2)OCO3)c1,10.2% (inactive)
11,c1ccc(Nc2cc(NCc3ccc4c(c3)OCO4)ncn2)cc1,-2.56% (inactive)
12,COc1cccc(-c2ncnn2-c2sc3c(c2C#N)CCCCC3)c1,63.4% (active)
13,Clc1cccc(N2CCN(Cc3cccnc3)CC2)c1,49.8% (inactive)
14,c1ccc(OCCCCn2nnc(-c3ccncc3)n2)cc1,10.3% (inactive)
15,COc1ccc2[nH]c3c(c2c1)CCOC31CCN(C(=O)N[C@@H](C)c2ccccc2)CC1,-20.6% (inactive)
16,Cc1ccc(Cl)c(OCCCCN2CCNCC2)c1,41.9% (inactive)
17,CC(C)N(CCNc1nc(N2CCCC2CO)nc2nc[nH]c12)C(C)C (stereo unspecified),5.38% (inactive)
18,COc1cc(CN2CCN(Cc3ccccc3Cl)CC2)cc(OC)c1OC,74.9% (active)
19,CCCC(C)C(=O)Nc1nc2c(s1)C(=O)CC(C)(C)C2 (stereo unspecified),6.86% (inactive)
20,Cc1ccc(C)c(-n2c(SCCN3CCOCC3)nnc2-c2cccnc2)c1,-3.61% (inactive)
21,CN1CCN(Cc2c(O)ccc3c2O/C(=C\c2ccccc2Cl)C3=O)CC1,2.25% (inactive)

row,SMILES,inhibition
1,OC1CCCN(Cc2cccc(Cl)c2)C1 (stereo unspecified),-10.4% (inactive)
2,COc1ccccc1C(=O)N/N=C/c1ccc(O)cc1O,23.2% (inactive)
3,CCN(CC)C(=O)C(Cc1ccccc1)NCC(=O)Nc1ccc(C)cc1 (stereo unspecified),10.3% (inactive)
4,CCOC(=O)c1ccccc1NC(=O)C1CC(=O)N(c2ccc(Cl)c(Cl)c2)C1 (stereo unspecified),-0.38% (inactive)
5,CC1CCCC(N2CCN(Cc3ccccc3Cl)CC2)C1 (stereo unspecified),63.2% (active)
6,COC(=O)c1ccc(NC(=O)/C(=C\c2ccco2)NC(=O)c2ccccc2Cl)cc1,-0.56% (inactive)
7,CCOc1ccc(C(NC(=O)c2cc(OC)c(OC)c(OC)c2)c2cc(Cl)c3cccnc3c2O)cc1 (stereo unspecified),17.1% (inactive)
8,Cc1ccc(NC(=O)Cn2c(=O)[nH]n(-c3ccccc3)c2=O)cc1C,-10.5% (inactive)
9,COc1cccc(/C=N/Nc2nc(=O)[nH]nc2C)c1OC,35% (inactive)
10,C/C(CC(=O)Nc1ccc(Cl)cc1C)=N\NC(=O)c1ccc([N+](=O)[O-])c(Cl)c1,14% (inactive)
11,COc1ccc(OC)c(CN2CCN(Cc3ccc(Cl)cc3)CC2)c1,82.1% (active)
12,OCCC1CN(Cc2cccc(F)c2)CCN1C1CCCC1 (stereo unspecified),14.7% (inactive)
13,COc1cc(Br)cc(/C=N/NC(=O)c2cc(-c3ccccc3)n[nH]2)c1O,-36.5% (inactive)
14,O=C(CSc1nnc2ncccn12)N1CCN(c2ccccc2F)CC1,-5.77% (inactive)
15,CC1CCCCC1NC(=O)CSc1nnc(-c2ccncc2)n1CCCN(C)C (stereo unspecified),85.7% (active)
16,CN(Cc1cccs1)C(=O)CC1(c2cccc(F)c2)CC(=O)N(C2CCCC2)C1=O (stereo unspecified),7.07% (inactive)
17,Cc1nnc(SCC(=O)Nc2ccc(Cc3ccc(NC(=O)CSc4nnc(C)s4)c(C(=O)O)c3)cc2C(=O)O)s1,10.6% (inactive)
18,COc1ccc(NC(=O)NN2CCN(C)CC2)c(OC)c1,-3.56% (inactive)
19,COc1ccccc1CN1CC(C)OC(C)C1 (stereo unspecified),82.9% (active)
20,COc1ccc(CCN2CCC(c3nc(-c4ccc5c(c4)OCO5)no3)CC2)cc1OC,7.81% (inactive)
21,c1ccc(CN2CCN(Cc3ccco3)CC2)cc1,12.7% (inactive)

row,SMILES,inhibition
1,CCN1CCN(CC(=O)N/N=C/c2cccc(Cl)c2)CC1,57.4% (active)
2,CCC(C)c1ccccc1NC(=O)CN(C)CC(=O)Nc1ccccc1SC (stereo unspecified),89.7% (active)
3,O=[N+]([O-])c1cnc(N2CCN(Cc3ccccc3)CC2)c([N+](=O)[O-])c1,-6.34% (inactive)
4,c1ccc(CSc2nc(C3CC3)nc3ccccc23)nc1,-3.42% (inactive)
5,COc1cccc(CN2CCOCC2)c1OC,-5.85% (inactive)
6,Oc1c(C(Nc2ccccn2)c2ccc(OC(F)F)cc2)ccc2cccnc12 (stereo unspecified),12.2% (inactive)
7,CCCCNC(=O)c1ccc(-n2nnc3ccccc3c2=O)cc1,5.61% (inactive)
8,COc1ccccc1NC(=O)c1ccc(N2CC3CC(C2)c2cccc(=O)n2C3)c(NC(=O)c2cccnc2)c1 (stereo unspecified),-6.03% (inactive)
9,COCCNCC(=O)Nc1cccc(C)c1C,-3.31% (inactive)
10,CN1CCN(CCC(=O)N/N=C/c2ccsc2)CC1,53.5% (active)
11,Oc1c(C(c2ccccn2)N2CCOCC2)ccc2cccnc12 (stereo unspecified),75.7% (active)
12,Nc1c(C(=O)Nc2ccccc2)nnn1Cc1ccc(F)cc1,3.54% (inactive)
13,Cc1cn2c(=O)c(C(=O)Nc3ccc(Br)c(C)c3)cnc2s1,3.85% (inactive)
14,CCOc1cc2c(cc1/C=C1/NC(=O)N(CC(=O)Nc3ccccc3C)C1=O)OCO2,12.6% (inactive)
15,CCOc1ccc(-c2ncnn2-c2sc3c(c2C#N)CCCC3)cc1,-3.27% (inactive)
16,CC(=O)NC(c1ccccc1)c1ccc2cccnc2c1O (stereo unspecified),54.5% (active)
17,CC(=O)N1C(=O)C(=O)c2cc(Cl)ccc21,-11.3% (inactive)
18,N#CCN1C(=O)C(=O)/C(=C(/O)c2ccccc2)C1c1ccccn1 (stereo unspecified),19.8% (inactive)
19,O=C(CSc1ncnc2ccccc12)Nc1nc2ccccc2s1,4.66% (inactive)
